In PubChem BioAssay AID687028 (Broad Institute, 2013):
About 55 (4%) of roughly 1,400 compounds were called active. No rule for the calls is given here. A selection follows. Entries with a potency or affinity are not part of this list.

Assay: viability loss in A549 cells – cell-based, plate reader, cherry-pick samples, cytotoxicity control, dose response (AID 687028);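 also: cells incubated with compound for three days before reading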
Conditions: series mostly up to 19.5 µM

Compound	outcome
C[C@@H]1CCCCO[C@H](CN(C)Cc2ccc(C(F)(F)F)cc2)[C@H](C)CN([C@@H](C)CO)C(=O)c2cc(NC(=O)c3ccccc3)ccc2O1	inactive
C[C@H](CO)N1C[C@H](C)[C@H](CN(C)C(=O)Nc2ccc(F)cc2)OCCCC[C@H](C)Oc2ccc(NC(=O)c3ccccc3)cc2C1=O	inactive
C[C@@H]1CN([C@H](C)CO)C(=O)c2cc(NC(=O)Nc3ccc(C(F)(F)F)cc3)ccc2O[C@@H](C)CCCCO[C@@H]1CN(C)C(=O)Cc1ccccc1	inactive
C[C@@H]1CCCCO[C@@H](CN(C)C(=O)Nc2ccc(C(F)(F)F)cc2)[C@H](C)CN([C@H](C)CO)C(=O)c2cc(NC(=O)Cc3ccccc3)ccc2O1	inactive
Cc1nc2ccccc2n1C(c1cccnc1)c1nc2ccccc2[nH]1 (stereo not drawn)	inactive
O=C1c2ccccc2C(=O)N1CC(=O)N1c2ccccc2Sc2ccc(C(F)(F)F)cc21	inactive
COc1ccccc1NCC(=O)N/N=C(\C)c1ccc(Br)s1	inactive
O=C(NCCCCNC(=O)c1cccnc1Cl)c1cccnc1Cl	inactive
Oc1ccc(Cl)cc1CNCc1ccc(F)cc1	inactive
Cc1ccc(CNCc2cc(Cl)ccc2O)cc1	inactive
O=C(NC1CC1)c1cccc(NC(=O)c2cc(S(=O)(=O)N3CCOCC3)ccc2Cl)c1	inactive
O=C(C[C@@H]1CC[C@H]2[C@@H](COC[C@H](O)CN2C(=O)c2ccccc2F)O1)NCc1ccccc1	inactive
COc1cccc(C(=O)N2CCOCC2)c1	inactive
CCC(=O)Nc1nnc(/C=C/c2ccc(OC)cc2)s1	inactive
C[C@@H]1CCCCO[C@H](CN(C)C(=O)NC2CCCCC2)[C@@H](C)CN([C@H](C)CO)C(=O)c2cc(NC(=O)CCCCCC(=O)Nc3ccccc3N)ccc2O1	inactive
Clc1cc(Br)ccc1OCCOCCN1CCCC1	inactive
Clc1cc(Br)ccc1OCCCn1ccnc1	inactive
COc1ccc(C(=O)NCCNc2nc3c(C)cccc3cc2C#N)cc1OC	inactive
Cn1c(N)c(C(=O)N2CCN(c3ccccc3)CC2)c(=O)n(C)c1=O	inactive
CN1c2ccc(Br)cc2[C@H]2[C@H](CCN2C(=O)C2CCC2)[C@H]1CO	inactive
CN1c2ccc(Br)cc2[C@@H]2[C@@H](CCN2C(=O)C2CCCC2)[C@H]1CO	inactive
COc1cccc(C2(c3cccc(OC)c3)CC2C(=O)Nc2ccc(F)cc2)c1 (stereo not drawn)	inactive
CN1C(C)(C)c2ccccc2OS1(=O)=O	inactive
O=C(CN1CCN(S(=O)(=O)c2ccccc2F)CC1)NC1CCCC1	inactive

Compound	outcome
COc1ccc(S(=O)(=O)N2CCC(C(=O)NCCC(=O)NCc3ccccn3)CC2)cc1	inactive
O=C(NCc1ccccc1)[C@H]1CCCN1C(=O)[C@H]1CCCN1C(=O)c1ccc(Cl)cc1	inactive
COc1ccc(C2=Nn3c(nnc3-c3ccccc3Cl)SC2)cc1OCC1CC1	inactive
Cc1ccc(S(=O)(=O)Cc2ccccc2Cl)cc1	inactive
CC(NC(=O)CN1CCN(c2cccc(Cl)c2)CC1)c1ccccc1 (stereo not drawn)	inactive
CC(C)(C)c1ccc(C(=O)OCC(=O)Nc2sc3c(c2C#N)CCC3)cc1	inactive
COc1ccc(-c2nc(NCCCN(C)C)c3ccccc3n2)cc1	inactive
COc1ccc(C(CNC(=O)c2cccc3cccnc23)N(C)C)cc1 (stereo not drawn)	inactive
COC(=O)[C@@H]1[C@H](CCc2ccccc2)NC(=O)N(Cc2ccccc2)[C@@H]1C	inactive
COc1ccc(C2=Nc3ccccc3N(C(=O)c3ccncc3)C2C(=O)NC(C)C)cc1 (stereo not drawn)	inactive
COc1ccc(OC)c(NC(=O)NNS(=O)(=O)c2ccc(C)cc2C)c1	inactive
Cc1ccc(C)c(NC(=O)CN2C(=O)C3CC=CCC3C2=O)c1 (stereo not drawn)	inactive
CC1(C(=O)Nc2cccc(OC(F)(F)F)c2)Cc2c(-c3cccc(C(N)=O)c3)ccnc2O1 (stereo not drawn)	inactive
CC1(C(=O)NCc2cccc(C(F)(F)F)c2)CCN1Cc1cc2ccccc2o1 (stereo not drawn)	inactive
C[C@H](CO)N1C[C@H](C)[C@@H](CN(C)S(=O)(=O)c2cn(C)cn2)Oc2ccc(NC(=O)Nc3cccc4ccccc34)cc2CC1=O	inactive
O=C(N[C@@H]1c2ccccc2CC[C@@H]1OCc1ccccc1)c1ccc(C(F)(F)F)cc1	inactive
CCCn1c(NCc2ccc(N(C)C)cc2)nc2ccccc21	inactive
COc1ccc(CNC(=O)COC(=O)CN2C(=O)NC3(CCCC3)C2=O)cc1	inactive
CCC(c1nnnn1-c1c(C)cccc1C)N1CCN(C/C=C/c2ccccc2)CC1 (stereo not drawn)	inactive
O=C1CCCC(c2ccccc2)N1 (stereo not drawn)	inactive
Cc1ccc(NC(=O)CN2CCC(NC(=O)c3cccc(F)c3)CC2)cc1C	inactive
COc1cc(C(=S)N2CCCCC2)ccc1OCC(=O)Nc1ccc(F)cc1	inactive
COc1ccc(CCN2C(=O)CSCC2(C)C(=O)Nc2ccc3c(c2)OCCO3)cc1OC (stereo not drawn)	inactive
CCN1CCN(C(=O)C2CC(=O)N(c3ccc(Cl)cc3)C2)CC1 (stereo not drawn)	inactive

Compound	outcome
COc1cccc(N2CC(C(=O)Nc3ccc(F)cc3)CC2=O)c1 (stereo not drawn)	inactive
CCOc1ccc(/C=N/n2nnnc2N)cc1OCC	inactive
CC(C)(C)N(Cc1ccccc1)C(=O)COC(=O)C1CCN(c2ccc(C(F)(F)F)cn2)CC1	inactive
Cc1cc2oc3ccc(NCCCN4CCOCC4)cc3c(=O)c2cc1C	inactive
CN1CCN(C(=O)c2cc3sc4ccccc4c3s2)CC1	inactive
COC(=O)CN(c1cc(Cl)ccc1OC)S(=O)(=O)c1ccc(OC)c(OC)c1	inactive
Cc1ccc(S(=O)(=O)N(C)C)cc1NC(=O)COC(=O)C1CCCC1	inactive
O=C(NC1CCCC1)c1nc(-c2c(F)cccc2F)oc1-c1ccccc1	inactive
Cc1cccc(C)c1OCC(O)Cn1ccnc1C (stereo not drawn)	inactive
Cc1cccc(C(=O)OCC(=O)NCc2ccc(Cl)cc2)c1	inactive
CN1CCC(=O)N([C@H](COc2ccccc2)Cc2ccccc2)CC1	inactive
O=C(Cc1cn(Cc2ccccc2)c2ccccc12)Nc1ccc(Oc2cccnc2)cc1	inactive
COc1ccc(NC(=O)c2cc3ccccc3cc2O)cc1	inactive
O=C(Oc1ccccc1)c1ccccc1C(=O)Oc1ccccc1	inactive
Cc1ccccc1-c1ccc(C2[C@@H]3CN(C(=O)Cc4ccncc4)C[C@H]2N3)cc1 (stereo partly drawn)	inactive
COCCNC(=O)C1(C)CCCN(C(=O)c2ccccc2)C1 (stereo not drawn)	inactive
COc1ccc(S(=O)(=O)N2CCC(C(=O)N[C@H](C(=O)NCc3ccccc3)C(C)C)CC2)cc1	inactive
CC(C)c1ccc(NC(=O)[C@H](NC(=O)[C@@H]2Cc3ccccc3CN2)c2ccccc2)cc1	inactive
COc1ccc2c(C)c(CCC(=O)NC3CC3)c(=O)oc2c1C	inactive
C[C@@H]1CN([C@H](C)CO)C(=O)Cc2cc(NC(=O)C3CC3)ccc2O[C@H]1CN(C)C(=O)Nc1ccccc1	inactive
CCc1nnc(N2C(=O)c3ccccc3C2(O)c2ccccc2)s1 (stereo not drawn)	inactive
CCN1C(=NCCc2c[nH]c3ccccc23)N[C@@H](c2ccccc2)[C@H](C(=O)OC)[C@H]1C	inactive
O=C(O)CCCCCCCCc1cn(CCc2c[nH]c3ccccc23)nn1	inactive
CCOc1ccc2[nH]c3ncccc3c(=O)c2c1	inactive

Compound	outcome
C[C@@H]1CCCCO[C@@H](CN(C)C(=O)C2CCCCC2)[C@H](C)CN([C@H](C)CO)C(=O)c2cc(NC(=O)c3ccncc3)ccc2O1	inactive
C[C@@H]1CCCCO[C@@H](CN(C)S(=O)(=O)c2ccc(F)cc2)[C@@H](C)CN([C@@H](C)CO)C(=O)c2cc(NC(=O)c3ccccc3)ccc2O1	inactive
O=C1Nc2ccccc2C(=O)N(C2CCCC2)C1C(=O)NC1CC1 (stereo not drawn)	inactive
CC(C)(C)NC(=O)c1cccc(NC(=O)c2ccc3c(c2)C(=O)N(C(C)(C)C)C3=O)c1	inactive
COc1cc(OC)cc(C(=O)Nc2ccc3nc4n(c(=O)c3c2)CCCC4)c1	inactive
O=C(c1ccccc1Cc1ccccc1)N1CCN(S(=O)(=O)c2ccccc2)CC1	inactive
Cc1cc2oc(=O)cc(Cn3ccnc3)c2cc1Cl	inactive
COc1ccc2c3c([nH]c2c1)[C@H](CO)N(C(C)=O)CC31CN(C(=O)c2cccc(F)c2)C1	inactive
COc1ccc2c3c([nH]c2c1)[C@H](CO)N(C(=O)Nc1cccc(F)c1)CC31CN(S(=O)(=O)c2ccccc2)C1	inactive
O=S(=O)(c1cccs1)N1CCN(c2ccnc3cc(Cl)ccc23)CC1	inactive
CN(C[C@H](Cc1ccccc1)N(C[C@@H](CC1CCCCC1)N(CCc1ccccc1)N=O)N=O)N=O	inactive
O=C(C1CCCCC1)N1C[C@H](O)[C@@H](n2cc(C3CC3)nn2)C[C@@H]1c1ccccc1	inactive
CCCCCC(=O)N1C[C@@H](O)[C@H](n2cc(COC(=O)c3ccccc3)nn2)C[C@@H]1c1ccc(C)cc1	inactive
Cc1noc(C)c1NC(=O)Nc1ccc2c(c1)C(=O)N([C@@H](C)CO)C[C@@H](C)[C@@H](CN(C)C)OCCCC[C@@H](C)O2	inactive
CCOC(=O)N1CCC(NCCNC(=O)c2ccc(F)c(F)c2)CC1	inactive
COc1ccc(CN2CCC(C(=O)NC(c3ccc4c(c3)OCO4)c3ccccn3)CC2)cc1 (stereo not drawn)	inactive
C[C@H](NC(=O)C1CCN(S(=O)(=O)c2ccccc2)CC1)C(=O)NCc1cccnc1	inactive
COc1ccc(C2NC(=O)NC(C)=C2C(=O)Nc2cccc(C)c2C)cc1 (stereo not drawn)	inactive
CCN(C[C@H]1N[C@@](C)(C(=O)OC)[C@H]2C(=O)N(C)C(=O)[C@@H]12)S(=O)(=O)c1ccc(-c2ccccc2)cc1	inactive
CC(C)CCNC(=O)C1CC(c2ccccc2C(F)(F)F)=NO1 (stereo not drawn)	inactive
Cc1cccc(N(CC(=O)NC2CC2)S(=O)(=O)c2ccc(Cl)cc2)c1	inactive
